Drawing on the supplement of paper PMC10849652, this text covers log2 fold change for 26 targets.

Common to all, as to assay: log2 fold change, soluble protein after heating vs DMSO (PISA); higher = thermal stabilisation; K562 cells, 10 uM, 30 min; active = over 0.2 and 3.5 SD of the protein, either way, in both replicates (recomputed)
Compound in experiment [1]: C1=CC=C(C=C1)[C@H](COC2=CC3=C(C=C2)NC(=O)N3)NC(=O)C4=CC=CN(C4=O)CC5=CC(=C(C=C5)F)F
The method in brief: (§1)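 Values are thermal stability changes relative to control samples and are taken from duplicates. They are stated as log2 fold changes. Before quantification by TMTpro 16plex LC-MS/MS with equalised channel sums, K562 cells at 2×10^6 cells/mL were treated with 10 μM compound for 30 min, heated in aliquots for 3 min across 48°C-58°C, pooled, extracted in PBS with 0.5% NP-40 at 4°C, and centrifuged at 21,000xg for 90 min to give the soluble supernatant.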

Compound in experiment [2]: CC1=C(SC2=C1C(=N[C@H](C3=NN=C(N32)C)CC(=O)N)C4=CC=C(C=C4)Cl)C
The essentials: as §1

Compound in experiment [3]: CC1=C2C(=CC=C1)N=C(N(C2=O)C3=CC=CC=C3C)CN4C=NC5=C(N=CN=C54)N
The essentials: as §1

Compound in experiment [4]: Cc1sc2c(c1C)C(c1ccc(Cl)cc1)=N[C@@H](CC(=O)OC(C)(C)C)c1nnc(C)n1-2
The essentials:
as §1

Compound in experiment [5]: c1ccc([C@@H]2C[C@H]2NC2CCNCC2)cc1
The essentials:
as §1

Of roughly 7,900 targets only a part is listed; those with a hit were picked by preference. About 0.6% of all pairs of compound and target were hits. Values without a mark were called inactive.

Chain of UniProt Q9H3L0 (Q9H3L0 whole entry, looked up): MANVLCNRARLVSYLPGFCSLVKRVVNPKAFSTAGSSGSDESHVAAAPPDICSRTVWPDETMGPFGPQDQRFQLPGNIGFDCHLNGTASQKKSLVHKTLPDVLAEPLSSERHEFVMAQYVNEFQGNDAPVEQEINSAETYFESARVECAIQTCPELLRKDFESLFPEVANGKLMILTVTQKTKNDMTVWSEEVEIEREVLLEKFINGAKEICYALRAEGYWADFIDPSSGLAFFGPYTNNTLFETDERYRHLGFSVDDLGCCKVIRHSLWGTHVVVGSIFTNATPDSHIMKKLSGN
Chain of UniProt Q9BWT6 (Q9BWT6 whole entry, looked up): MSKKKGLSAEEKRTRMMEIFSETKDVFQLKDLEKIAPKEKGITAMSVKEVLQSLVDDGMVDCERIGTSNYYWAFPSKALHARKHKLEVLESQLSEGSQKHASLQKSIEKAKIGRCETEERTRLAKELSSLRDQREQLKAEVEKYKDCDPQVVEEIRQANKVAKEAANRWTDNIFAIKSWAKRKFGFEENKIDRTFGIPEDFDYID
Chain of UniProt P15531 (P15531 whole entry, looked up): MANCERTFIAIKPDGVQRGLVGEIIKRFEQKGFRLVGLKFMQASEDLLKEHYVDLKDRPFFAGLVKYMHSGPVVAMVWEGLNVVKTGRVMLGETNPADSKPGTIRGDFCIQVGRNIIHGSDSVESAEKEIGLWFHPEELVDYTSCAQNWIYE
Chain of UniProt Q16795 (Q16795 whole entry, looked up): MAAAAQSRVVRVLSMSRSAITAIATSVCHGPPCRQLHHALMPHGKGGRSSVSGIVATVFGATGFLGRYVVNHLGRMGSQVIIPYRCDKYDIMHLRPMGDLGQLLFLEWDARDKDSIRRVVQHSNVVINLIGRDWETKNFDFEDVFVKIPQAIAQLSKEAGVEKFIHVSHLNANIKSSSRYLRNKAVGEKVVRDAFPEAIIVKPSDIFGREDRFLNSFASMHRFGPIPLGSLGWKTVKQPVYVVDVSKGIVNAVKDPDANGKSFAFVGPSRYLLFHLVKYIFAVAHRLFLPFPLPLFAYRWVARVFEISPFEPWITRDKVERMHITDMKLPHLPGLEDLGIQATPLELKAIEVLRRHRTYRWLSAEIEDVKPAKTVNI
Chain of UniProt P55786 (P55786 whole entry, looked up): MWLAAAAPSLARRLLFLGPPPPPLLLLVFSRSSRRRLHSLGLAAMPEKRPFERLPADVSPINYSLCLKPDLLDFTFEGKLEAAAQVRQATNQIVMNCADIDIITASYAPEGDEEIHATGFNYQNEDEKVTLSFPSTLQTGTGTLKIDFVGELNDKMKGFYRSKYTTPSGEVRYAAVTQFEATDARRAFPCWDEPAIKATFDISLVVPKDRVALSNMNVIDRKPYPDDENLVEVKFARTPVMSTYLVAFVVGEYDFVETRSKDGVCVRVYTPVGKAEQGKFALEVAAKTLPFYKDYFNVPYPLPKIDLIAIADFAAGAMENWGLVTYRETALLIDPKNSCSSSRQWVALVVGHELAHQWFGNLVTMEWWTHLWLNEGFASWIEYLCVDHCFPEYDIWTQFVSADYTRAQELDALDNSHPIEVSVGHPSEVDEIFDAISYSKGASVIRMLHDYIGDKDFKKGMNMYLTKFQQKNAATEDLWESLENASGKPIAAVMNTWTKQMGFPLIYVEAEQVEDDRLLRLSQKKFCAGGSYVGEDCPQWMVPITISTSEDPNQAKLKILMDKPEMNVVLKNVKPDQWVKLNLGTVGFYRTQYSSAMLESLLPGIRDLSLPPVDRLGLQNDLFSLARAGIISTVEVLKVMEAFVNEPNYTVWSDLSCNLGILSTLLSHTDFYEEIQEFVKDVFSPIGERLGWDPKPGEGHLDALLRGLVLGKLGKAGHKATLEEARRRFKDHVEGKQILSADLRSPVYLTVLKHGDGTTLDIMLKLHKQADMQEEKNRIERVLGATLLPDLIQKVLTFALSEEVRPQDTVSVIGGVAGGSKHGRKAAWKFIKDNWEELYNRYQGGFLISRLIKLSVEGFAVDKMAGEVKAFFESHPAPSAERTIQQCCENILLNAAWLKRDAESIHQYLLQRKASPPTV
Chain of MTHFD1, A0A384N5Y3 (A0A384N5Y3 whole entry, looked up): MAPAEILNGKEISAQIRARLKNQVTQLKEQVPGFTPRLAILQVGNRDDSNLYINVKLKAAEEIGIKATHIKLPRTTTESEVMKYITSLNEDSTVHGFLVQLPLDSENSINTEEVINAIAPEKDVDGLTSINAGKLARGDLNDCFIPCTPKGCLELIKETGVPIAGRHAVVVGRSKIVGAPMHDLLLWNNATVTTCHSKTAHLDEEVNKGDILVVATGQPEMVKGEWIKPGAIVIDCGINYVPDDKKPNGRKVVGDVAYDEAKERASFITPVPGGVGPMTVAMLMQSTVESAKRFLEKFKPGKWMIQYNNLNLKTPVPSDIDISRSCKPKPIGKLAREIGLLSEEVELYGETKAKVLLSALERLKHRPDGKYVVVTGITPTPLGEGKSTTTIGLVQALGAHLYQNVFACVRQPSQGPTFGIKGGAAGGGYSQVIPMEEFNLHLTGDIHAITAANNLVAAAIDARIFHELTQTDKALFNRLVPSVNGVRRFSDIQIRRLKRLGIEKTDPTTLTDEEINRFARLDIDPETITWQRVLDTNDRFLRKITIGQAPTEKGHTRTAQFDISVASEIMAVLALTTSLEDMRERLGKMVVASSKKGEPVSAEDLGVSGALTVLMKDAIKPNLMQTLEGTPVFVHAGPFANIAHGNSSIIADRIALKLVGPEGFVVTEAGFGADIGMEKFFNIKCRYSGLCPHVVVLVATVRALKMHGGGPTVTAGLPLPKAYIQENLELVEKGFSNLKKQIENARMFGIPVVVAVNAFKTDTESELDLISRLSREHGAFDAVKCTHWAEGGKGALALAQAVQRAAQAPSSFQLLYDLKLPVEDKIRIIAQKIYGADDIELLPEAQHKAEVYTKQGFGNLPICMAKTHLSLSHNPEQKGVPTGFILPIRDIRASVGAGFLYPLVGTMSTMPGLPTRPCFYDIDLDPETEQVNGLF
Chain of UniProt Q9UHC9 (Q9UHC9 whole entry, looked up): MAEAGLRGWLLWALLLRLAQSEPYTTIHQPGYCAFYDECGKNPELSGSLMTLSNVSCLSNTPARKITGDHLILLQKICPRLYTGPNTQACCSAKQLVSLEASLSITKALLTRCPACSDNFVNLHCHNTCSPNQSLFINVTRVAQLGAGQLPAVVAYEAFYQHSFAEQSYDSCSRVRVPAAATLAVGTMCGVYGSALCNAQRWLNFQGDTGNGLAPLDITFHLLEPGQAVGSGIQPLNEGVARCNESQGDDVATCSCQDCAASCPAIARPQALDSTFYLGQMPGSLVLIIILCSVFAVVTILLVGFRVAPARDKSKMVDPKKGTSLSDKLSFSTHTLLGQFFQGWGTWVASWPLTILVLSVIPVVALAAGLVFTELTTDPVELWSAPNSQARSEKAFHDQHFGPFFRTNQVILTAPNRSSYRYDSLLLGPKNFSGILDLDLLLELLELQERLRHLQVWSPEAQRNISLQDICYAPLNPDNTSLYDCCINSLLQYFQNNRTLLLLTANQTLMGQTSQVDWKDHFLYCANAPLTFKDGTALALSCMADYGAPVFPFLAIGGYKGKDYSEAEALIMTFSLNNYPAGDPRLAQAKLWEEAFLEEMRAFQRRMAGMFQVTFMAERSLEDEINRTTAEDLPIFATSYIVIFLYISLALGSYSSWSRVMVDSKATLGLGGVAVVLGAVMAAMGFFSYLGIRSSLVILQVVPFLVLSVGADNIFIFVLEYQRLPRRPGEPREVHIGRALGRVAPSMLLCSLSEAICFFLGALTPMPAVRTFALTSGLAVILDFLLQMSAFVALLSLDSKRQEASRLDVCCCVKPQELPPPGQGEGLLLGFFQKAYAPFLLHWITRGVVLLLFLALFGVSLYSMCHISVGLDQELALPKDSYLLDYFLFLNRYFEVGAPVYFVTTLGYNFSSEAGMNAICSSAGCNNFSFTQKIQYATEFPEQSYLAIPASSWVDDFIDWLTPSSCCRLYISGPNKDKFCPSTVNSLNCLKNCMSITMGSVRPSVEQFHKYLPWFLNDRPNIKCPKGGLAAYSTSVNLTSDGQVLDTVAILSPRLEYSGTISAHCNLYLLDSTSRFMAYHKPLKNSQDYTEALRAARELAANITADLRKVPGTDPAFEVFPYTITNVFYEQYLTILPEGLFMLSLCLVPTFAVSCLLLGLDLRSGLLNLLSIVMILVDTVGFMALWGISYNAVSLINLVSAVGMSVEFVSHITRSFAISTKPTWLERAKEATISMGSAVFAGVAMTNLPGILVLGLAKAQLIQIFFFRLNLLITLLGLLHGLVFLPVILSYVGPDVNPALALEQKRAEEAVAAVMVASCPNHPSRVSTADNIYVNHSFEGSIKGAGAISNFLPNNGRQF
Chain of UniProt Q9UMY1 (Q9UMY1 whole entry, looked up): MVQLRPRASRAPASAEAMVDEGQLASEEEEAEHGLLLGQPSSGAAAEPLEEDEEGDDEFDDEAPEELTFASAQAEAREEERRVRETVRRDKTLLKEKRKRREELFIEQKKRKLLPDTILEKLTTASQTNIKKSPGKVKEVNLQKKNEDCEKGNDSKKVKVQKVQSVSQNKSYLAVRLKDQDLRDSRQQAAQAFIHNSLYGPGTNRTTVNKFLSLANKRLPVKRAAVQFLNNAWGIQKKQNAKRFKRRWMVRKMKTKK
Chain of UniProt P49914 (P49914 whole entry, looked up): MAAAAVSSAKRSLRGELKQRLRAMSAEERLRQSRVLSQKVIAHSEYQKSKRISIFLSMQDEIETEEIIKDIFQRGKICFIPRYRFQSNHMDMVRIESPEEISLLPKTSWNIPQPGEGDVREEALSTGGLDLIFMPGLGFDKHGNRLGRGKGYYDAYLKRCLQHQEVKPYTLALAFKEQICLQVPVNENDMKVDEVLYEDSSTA
Chain of UniProt Q9NRP0 (Q9NRP0 whole entry, looked up): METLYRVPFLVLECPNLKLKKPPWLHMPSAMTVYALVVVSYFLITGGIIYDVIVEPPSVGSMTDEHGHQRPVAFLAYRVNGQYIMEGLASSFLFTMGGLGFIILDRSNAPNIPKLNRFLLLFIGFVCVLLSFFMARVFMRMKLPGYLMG

Take NARS2 (UniProt Q96I59): the log2 fold change in experiment [1] is 0; in experiment [2], 0.057; in experiment [3] it was 0.059; in experiment [4] it was 0; in experiment [5] it was -0.027.

Turning to MSTO1 (UniProt Q9BUK6), the log2 fold change in experiment [1] was -0.041; in experiment [2], 0.046; in experiment [3] it was 0.002; in experiment [4], -0.005; in experiment [5], -0.071.

Regarding MT-ATP6 (UniProt P00846), the log2 fold change in experiment [1] is -0.828 (active); in experiment [2], -0.065; in experiment [3], 0.076; in experiment [4], -0.223; in experiment [5], -0.035.

MMADHC (UniProt Q9H3L0): the log2 fold change in experiment [1] is 0.056; in experiment [2] it was -0.155; in experiment [3] it was 0.057; in experiment [4], 0.088; in experiment [5], 0.077.

Consider NPEPPS (UniProt P55786), for which the log2 fold change in experiment [1] is -0.044; in experiment [2] it was 0.064; in experiment [3], 0.159; in experiment [4] it was -0.003; in experiment [5] it was -0.051.

OSTC (UniProt Q9NRP0): the log2 fold change was -0.031 in experiment [1]; 0.048 in experiment [2]; 0.063 in experiment [3]; -0.213 in experiment [4]; 0.048 in experiment [5].

For MYH11 isoform 2 (UniProt P35749), the log2 fold change in experiment [1] was 0.011; in experiment [2], 0.024; in experiment [3], -0.071; in experiment [4], -0.026; in experiment [5] it was -0.036.

Turning to NAPG (UniProt Q99747), the log2 fold change in experiment [1] was -0.036; in experiment [2], 0.044; in experiment [3] it was 0.073; in experiment [4] it was -0.023; in experiment [5] it was -0.077.

Consider NME1 isoform 2 (UniProt P15531), for which the log2 fold change in experiment [1] was 0.095; in experiment [2], 0.142; in experiment [3] it was 0.069; in experiment [4], 0.033; in experiment [5] it was -0.108.

In the case of MRPS5 (UniProt P82675), the log2 fold change in experiment [1] is -0.017; in experiment [2], 0.009; in experiment [3], -0.03; in experiment [4], 0.063; in experiment [5], -0.077.

Take NDUFA9 (UniProt Q16795): the log2 fold change is -0.005 in experiment [1]; 0.075 in experiment [2]; 0.078 in experiment [3]; -0.014 in experiment [4]; -0.054 in experiment [5].

For the target NPC1L1 (UniProt Q9UHC9), the log2 fold change in experiment [1] is 0.183; in experiment [2], 0.063; in experiment [3] it was 0.024; in experiment [4], 0.007; in experiment [5], 0.047.

As to NOS1AP (UniProt O75052), the log2 fold change was -0.109 in experiment [1]; 0.025 in experiment [2]; 0.362 in experiment [3]; -0.141 in experiment [4]; -0.178 in experiment [5].

With MRPS24 (UniProt Q96EL2), the log2 fold change in experiment [1] was -0.016; in experiment [2], -0.026; in experiment [3] it was -0.026; in experiment [4], 0.148; in experiment [5], 0.037.

Regarding MRFAP1 (UniProt Q9Y605), the log2 fold change in experiment [1] was 0.009; in experiment [2] it was 0.109; in experiment [3], -0.043; in experiment [4], 0.031; in experiment [5] it was -0.017.

Consider MTHFS (UniProt P49914), for which the log2 fold change in experiment [1] is -0.075; in experiment [2], 0.035; in experiment [3] it was -0.086; in experiment [4], -0.023; in experiment [5] it was -0.061.

Turning to MMS19 isoform 8 (UniProt Q96T76), the log2 fold change is -0.034 in experiment [1]; -0.001 in experiment [2]; 0.133 in experiment [3]; 0.002 in experiment [4]; -0.003 in experiment [5].

For the target MOB3B (UniProt Q86TA1), the log2 fold change in experiment [1] was 0; in experiment [2], 0.029; in experiment [3] it was 0.178; in experiment [4], 0.041; in experiment [5] it was -0.088.

Regarding NOL7 (UniProt Q9UMY1), the log2 fold change was 0.168 in experiment [1]; -0.221 in experiment [2]; -0.265 in experiment [3]; 0.188 in experiment [4]; 0.057 in experiment [5].

Take NBN (UniProt O60934): the log2 fold change was 0.002 in experiment [1]; 0.032 in experiment [2]; 0.036 in experiment [3]; -0.004 in experiment [4]; -0.001 in experiment [5].

Turning to MND1 (UniProt Q9BWT6), the log2 fold change in experiment [1] is 0.009; in experiment [2], 0.012; in experiment [3], 0.081; in experiment [4], 0.088; in experiment [5], 0.102.

As for NHLRC2 (UniProt Q8NBF2), the log2 fold change was -0.027 in experiment [1]; 0.038 in experiment [2]; 0.127 in experiment [3]; 0.009 in experiment [4]; 0.024 in experiment [5].

Turning to NFE2 (UniProt Q16621), the log2 fold change in experiment [1] is 0.054; in experiment [2], -0.004; in experiment [3], 0.12; in experiment [4] it was 0.087; in experiment [5] it was 0.145.

On to PAFAH1B3 (UniProt Q15102), for which the log2 fold change in experiment [1] is -0.076; in experiment [2], 0.139; in experiment [3] it was 0.128; in experiment [4], -0.132; in experiment [5] it was -0.096.

On to MTHFD1, A0A384N5Y3, for which the log2 fold change is -0.063 in experiment [1]; 0.138 in experiment [2]; -0.022 in experiment [3]; -0.002 in experiment [4]; -0.113 in experiment [5].

Turning to NUDT1 (UniProt P36639), the log2 fold change in experiment [1] is 0.556; in experiment [2] it was -0.043; in experiment [3], 0.048; in experiment [4], -0.137; in experiment [5], 0.038.
